A short description of test [1]: BSK_3C_uPAR: BioMAP Diversity Plus: 3C Assay for Urokinase-type plasminogen activator receptor (uPAR) Biomarker Activity (AID 2282998). Particulars: BioMAP 3C HUVEC, uPAR biomarker ELISA; actives raise or lower the signal. The method, boiled down: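 Dose primary human umbilical vein endothelial cells, incubate 24 h, measure cell-surface uPAR by ELISA, then fit the signal in both directions against the DMSO negative control.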
(In an ELISA, binding on a coated surface is turned into a signal by an enzyme label.)

Test [2] in a line: BSK_3C_VCAM1: BioMAP Diversity Plus: 3C Assay for Vascular cell adhesion molecule 1 (VCAM1) Biomarker Activity (AID 2282999). Particulars: BioMAP 3C HUVEC, VCAM1 ELISA, cytokine-stimulated; actives raise or lower the signal. The method, boiled down: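 Human umbilical vein endothelial cells (3C system), biomarker read by ELISA 24 h after dosing; bidirectional fit against DMSO baseline. Cytotoxicity tracked by SRB total-protein staining in parallel cultures at biomarker time.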

Test [3] is described as follows: BSK_4H_Eotaxin3: BioMAP Diversity Plus: 4H Assay for Eotaxin 3 Biomarker Activity (AID 2283000).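 For outcome: CCL26 protein level quantified by ELISA in parallel with SRB cytotoxicity check.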 Conditions: primary human endothelial cells (HUVEC); actives raise or lower the signal. The method, boiled down: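 Chemicals were added to human umbilical vein endothelium cultures, and Eotaxin-3 was quantified by ELISA at 24 h. Values were derived by bidirectional fitting with DMSO serving as negative control and activity baseline.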

A short description of test [4]: BSK_3C_Proliferation: Cell Proliferation Assessment in the BioMAP Diversity Plus: 3C Assay (AID 2283006).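 For AC50: potency may reflect either rise or fall in cell number versus DMSO.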 Particulars: primary human endothelial cells (HUVEC). The method, boiled down: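 Proliferation of human vascular endothelial primary cells after 48 h dosing, quantified as SRB-stained protein at 560 nm relative to DMSO.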
Read-out in test [5]: Interleukin-1 alpha (IL1a), IL1A (gene 3552)
Description: BSK_BE3C_IL1a: BioMAP Diversity Plus: BE3C Assay for Interleukin-1 alpha (IL1a) Biomarker Activity (AID 2283016). Particulars: primary human bronchial epithelial cells; actives raise or lower the signal. The method, boiled down:
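Cultures of primary human bronchial epithelial cells receive test chemical. After 24 h, IL-1a is quantified by ELISA, while parallel wells are fixed in TCA and SRB-stained for total protein. Changes in either direction are fitted relative to DMSO.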

Read-out in test [6]: Monocyte Chemoattractant Protein-1 (MCP1), CCL2 (gene 6347)
Description: BSK_3C_MCP1: BioMAP Diversity Plus: 3C Assay for Monocyte Chemoattractant Protein-1 (MCP1) Biomarker Activity (AID 2283017). Particulars: primary human endothelial cells (HUVEC); actives raise or lower the signal. The method, boiled down: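 ELISA read-out of MCP-1 from human umbilical vein endothelial cell cultures harvested 24 h post-dosing. Gain or loss of signal was fitted relative to DMSO.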

Read-out in test [7]: Monocyte Chemoattractant Protein-1 (MCP1), CCL2 (gene 6347)
Description: BSK_4H_MCP1: BioMAP Diversity Plus: 4H Assay for Monocyte Chemoattractant Protein-1 (MCP1) Biomarker Activity (AID 2283018). Particulars: primary human endothelial cells (HUVEC); actives raise or lower the signal. The method, boiled down: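 Readout: MCP-1 ELISA on compound-treated HUVEC, sampled 24 h post-dosing. Baseline and negative control DMSO; bidirectional fit. Overt toxicity checked alongside by sulforhodamine B protein staining at time of biomarker measurement.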

Read-out in test [8]: Monokine induced gamma interferon (MIG), CXCL9 (gene 4283)
As to the kind of experiment: BSK_3C_MIG: BioMAP Diversity Plus: 3C Assay for Monokine induced gamma interferon (MIG) Biomarker Activity (AID 2283021).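 For AC50: MIG protein level measured by immunoassay in the treated endothelial cultures.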 Particulars: primary human endothelial cells (HUVEC); actives raise or lower the signal. The method, boiled down: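 After 24 h of treatment, human umbilical vein endothelial cultures (3C system) had their MIG biomarker level determined by ELISA, with DMSO serving as negative control.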

Test [9] can be described thus: BSK_3C_SRB: Viability Assessment in the BioMAP Diversity Plus: 3C Assay (AID 2283023).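 Note: fitted both ways against DMSO so a hit may be signal rise or drop.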 Particulars: primary human endothelial cells (HUVEC). The method, boiled down:
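Absorbance at 560 nm of sulforhodamine B-stained (0.1%) total protein served as a cytotoxicity readout in human umbilical vein endothelial cells, 24 h after chemical treatment. Signal was fitted bidirectionally relative to DMSO.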

The nature of test [10]: BSK_4H_SRB: Viability Assessment in the BioMAP Diversity Plus: 4H Assay (AID 2283027).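 For AC50: curves fitted both ways versus DMSO so AC50 may be loss or gain.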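 Note: cells exposed to compound for 24 h before staining.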 Particulars: primary human endothelial cells (HUVEC). The method, boiled down:
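Human umbilical vein endothelial cells, 24 h after chemical dosing; total protein measured by 0.1% sulforhodamine B staining after 10% TCA fixation, read at 560 nm. Bidirectional fitting against DMSO.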

Test [11] is described as follows: BSK_BE3C_SRB: Viability Assessment in the BioMAP Diversity Plus: BE3C Assay (AID 2283028).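 For AC50: fitted both ways so AC50 may mark signal gain or loss versus DMSO.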 Particulars: primary human bronchial epithelial cells. The method, boiled down:
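Cells (human bronchial epithelial, primary) are treated with chemicals, and after 24 h the parallel cultures are fixed in 10% TCA. These are then stained with 0.1% SRB and read at 560 nm. Gain or loss of signal is fitted relative to DMSO.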

Read-out in test [12]: Plasminogen activator inhibitor-1 (PAI1), SERPINE1 (gene 5054)
Description: BSK_BE3C_PAI1: BioMAP Diversity Plus: BE3C Assay for Plasminogen activator inhibitor-1 (PAI1) Biomarker Activity (AID 2283037). Particulars: primary human bronchial epithelial cells; actives raise or lower the signal. The method, boiled down:
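PAI-1 biomarker levels in treated human bronchial epithelial cells are determined by ELISA at 24 h. Both increases and decreases relative to DMSO are fitted.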

Read-out in test [13]: Tissue plasminogen activator (tPA), PLAT (gene 5327)
Description: BSK_BE3C_tPA: BioMAP Diversity Plus: BE3C Assay for Tissue plasminogen activator (tPA) Biomarker Activity (AID 2283041).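 For outcome: tPA level quantified by ELISA one day after compound addition.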 Conditions: primary human bronchial epithelial cells; actives raise or lower the signal. The method, boiled down: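 Bidirectional curve fitting relative to DMSO defined activity, with tPA detected by ELISA in chemically treated human bronchial epithelial primary cells at 24 hours.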

Test [14] has as its target Oxysterols receptor LXR-alpha (Homo sapiens) (UniProt Q13133). As to the kind of experiment: ATG_LXRa_TRANS: Attagene TRANS-FACTORIAL HepG2 Assay for human Liver X Receptor alpha (LXRa) (AID 2282980; active = hit-call score of the fitted dose curve at least 0.9, where 1 is the maximum). Particulars: HepG2 Attagene TRANS reporter, LXRa transactivation. The method, boiled down: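 Transfect HepG2 with GAL4-UAS multiplex reporter constructs (TRANS format, chimeric receptor-GAL4); treat 24 h; extract RNA, reverse-transcribe, PCR-amplify, FAM-label, HpaI-digest; resolve fragments by capillary electrophoresis. Upward response vs DMSO.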

Test [15] can be described thus: ATG_NRF2_ARE_CIS: Attagene CIS-FACTORIAL HepG2 Assay for human Nuclear Factor Erythroid 2 Related Factor 2 (NFR2) response to Antioxidant Response Elements (ARE) (AID 2282992).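 For AC50: reporter mRNA level measured by RT-PCR and capillary electrophoresis fluorescence.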 Conditions: HepG2 Attagene ARE/NRF2 reporter, transcription factor activity; actives raise or lower the signal. The method, boiled down:
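Multiplexed reporter mRNA profiling in HepG2 after a 24 h chemical exposure. Curves fitted in both directions relative to DMSO negative control.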

For test [16], the target named is human Thyroid Receptor alpha (THRa1), THRA (gene 7067) (UniProt P10827). Description: ATG_THRa1_TRANS: Attagene TRANS-FACTORIAL HepG2 Assay for human Thyroid Receptor alpha (THRa1) (AID 2283014; active = hit-call score of the fitted dose curve at least 0.9, where 1 is the maximum). The method, boiled down: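 Reporter transcript induction, read by capillary electrophoresis of 6-FAM-labelled RT-PCR products, reflects activity of a transfected THRa1-Gal4 fusion in HepG2 liver cells. Cells were dosed for 24 h; activity was fitted in the positive direction against DMSO.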

Test [17] concerns the target X-box-binding protein 1 (Homo sapiens) (UniProt P17861). Description: ATG_Xbp1_CIS: Attagene CIS-FACTORIAL HepG2 Assay for human X-box Binding Protein 1 (XBP1) (AID 2282972). Particulars: HepG2 XBP1 cis-element reporter, Attagene multiplex; actives raise or lower the signal. The method, boiled down: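 Fluorescence-labelled cDNA fragments from reporter transcripts, separated by capillary electrophoresis, give the signal. Source: HepG2 cells transfected with promoter-driven reporter units, harvested 24 h post-dose. DMSO served as reference for bidirectional curve fitting.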

Test [18] can be described thus: ATG_GAL4_TRANS: Attagene TRANS-FACTORIAL HepG2 Assay for GAL4 (Internal Marker) (AID 2282976; active = hit-call score of the fitted dose curve at least 0.9, where 1 is the maximum). Conditions: HepG2 Attagene TRANS GAL4 internal marker reporter. The method, boiled down: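 First, HepG2 cells were transfected with reporter units under GAL4-UAS control. Next, they were treated with chemical for 24 h. Finally, RNA was reverse-transcribed, PCR-amplified, FAM-labelled and resolved by capillary electrophoresis, with induction scored against DMSO.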

Test [19] addresses Nuclear receptor subfamily 4 group A member 2 (Homo sapiens) (UniProt P43354). Description: ATG_NURR1_TRANS: Attagene TRANS-FACTORIAL HepG2 Assay for human Nuclear Receptor Related Protein 1 (NURR1) (AID 2282985; active = hit-call score of the fitted dose curve at least 0.9, where 1 is the maximum). Particulars: HepG2 Attagene TRANS reporter, mRNA readout. The method, boiled down:
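HepG2 / transient MRTU transfection / 24 h compound exposure / RT-PCR + CE fluorescence of reporter mRNA / gain-of-signal vs DMSO.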

The nature of test [20]: ATG_XTT_Cytotoxicity: Cytotoxicity Assessment in the Attagene TRANS-FACTORIAL HepG2 Assay (AID 2283584; active = hit-call score of the fitted dose curve at least 0.9, where 1 is the maximum). The method, boiled down:
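Cells: human HepG2, transiently transfected with MRTU reporter constructs. Exposure 24 h. Readout: XTT, cell number. Baseline/neg ctrl DMSO; loss-of-signal scored.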

“And” between values parts separate entries of the source, which are not always exact repeats. Equal entries are not always repeated. Records with an inconclusive call do not appear. The source made the active and inactive calls. Rule for the calls, unless noted: active = hit-call score of the fitted dose curve at least 0.9, where 1 is the maximum; inactive = score below 0.9.

As usually defined, the AC50 is the concentration at which the activity in the assay is half-maximal.

Sequence of human Thyroid Receptor alpha (THRa1), THRA (gene 7067) (P10827 whole entry, looked up, the tested form may be a part): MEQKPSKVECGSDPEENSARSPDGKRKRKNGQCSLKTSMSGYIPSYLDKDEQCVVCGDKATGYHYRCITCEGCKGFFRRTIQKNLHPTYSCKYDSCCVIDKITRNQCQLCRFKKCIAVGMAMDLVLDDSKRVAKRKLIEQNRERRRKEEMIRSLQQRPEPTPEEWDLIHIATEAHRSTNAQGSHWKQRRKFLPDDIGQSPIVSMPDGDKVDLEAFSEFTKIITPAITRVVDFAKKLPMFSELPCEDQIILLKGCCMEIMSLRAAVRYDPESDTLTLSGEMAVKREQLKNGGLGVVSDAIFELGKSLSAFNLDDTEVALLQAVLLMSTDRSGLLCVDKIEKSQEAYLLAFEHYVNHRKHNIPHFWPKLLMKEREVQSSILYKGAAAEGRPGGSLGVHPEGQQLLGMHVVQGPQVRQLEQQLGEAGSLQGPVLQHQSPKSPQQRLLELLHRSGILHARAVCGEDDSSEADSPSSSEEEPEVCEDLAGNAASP
Sequence of X-box-binding protein 1 (Homo sapiens) (P17861 whole entry, looked up, the tested form may be a part): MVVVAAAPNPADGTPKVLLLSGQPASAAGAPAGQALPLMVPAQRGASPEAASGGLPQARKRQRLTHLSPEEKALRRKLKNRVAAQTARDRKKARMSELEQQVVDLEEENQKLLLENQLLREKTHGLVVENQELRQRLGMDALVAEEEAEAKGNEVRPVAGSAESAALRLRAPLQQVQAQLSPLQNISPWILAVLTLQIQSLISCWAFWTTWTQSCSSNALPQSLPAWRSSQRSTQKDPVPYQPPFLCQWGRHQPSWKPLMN
Sequence of Oxysterols receptor LXR-alpha (Homo sapiens) (Q13133 whole entry, looked up, the tested form may be a part): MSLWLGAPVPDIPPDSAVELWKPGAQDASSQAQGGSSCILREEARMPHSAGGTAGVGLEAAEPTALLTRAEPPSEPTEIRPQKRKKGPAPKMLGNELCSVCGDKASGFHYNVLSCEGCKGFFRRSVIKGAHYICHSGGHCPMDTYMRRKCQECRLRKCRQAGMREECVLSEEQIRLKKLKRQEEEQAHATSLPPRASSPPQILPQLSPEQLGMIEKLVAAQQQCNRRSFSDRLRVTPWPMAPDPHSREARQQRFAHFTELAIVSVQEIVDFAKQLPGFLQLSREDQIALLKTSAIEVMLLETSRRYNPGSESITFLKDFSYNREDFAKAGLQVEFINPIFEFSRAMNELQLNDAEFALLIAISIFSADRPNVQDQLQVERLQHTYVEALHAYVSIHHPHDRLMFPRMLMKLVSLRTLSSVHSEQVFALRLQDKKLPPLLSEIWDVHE
Sequence of Nuclear receptor subfamily 4 group A member 2 (Homo sapiens) (P43354 whole entry, looked up): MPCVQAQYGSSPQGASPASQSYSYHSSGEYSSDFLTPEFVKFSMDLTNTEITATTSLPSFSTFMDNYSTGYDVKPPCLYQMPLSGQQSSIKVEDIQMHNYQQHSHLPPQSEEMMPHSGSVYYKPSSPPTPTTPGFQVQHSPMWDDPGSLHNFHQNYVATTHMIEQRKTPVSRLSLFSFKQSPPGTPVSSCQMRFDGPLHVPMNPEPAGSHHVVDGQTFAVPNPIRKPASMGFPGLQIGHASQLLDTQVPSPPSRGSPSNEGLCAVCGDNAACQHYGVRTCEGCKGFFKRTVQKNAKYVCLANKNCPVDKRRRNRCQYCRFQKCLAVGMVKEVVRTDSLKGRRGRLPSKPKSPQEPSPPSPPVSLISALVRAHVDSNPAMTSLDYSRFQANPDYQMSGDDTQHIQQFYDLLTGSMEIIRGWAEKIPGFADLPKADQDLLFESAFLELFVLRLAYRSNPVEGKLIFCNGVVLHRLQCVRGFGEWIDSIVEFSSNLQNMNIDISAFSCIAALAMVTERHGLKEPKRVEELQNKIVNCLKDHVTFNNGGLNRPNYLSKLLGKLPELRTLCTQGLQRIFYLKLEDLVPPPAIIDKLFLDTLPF

As to `Cc1c(C(N)=O)cc([N+](=O)[O-])cc1[N+](=O)[O-]`, the result in test [1], in test [2], in test [3], in [4], in [5] and in test [6] was inactive. Further, the outcome in test [7], in test [8], in test [9], in [10], in [11] and in test [12] was inactive. In addition, in test [13], the result was inactive.

In the case of `Oc1ccc(Oc2ccccc2)cc1`, the compound was classed as inactive in test [14], in [15] and in [16].

For the compound `CCC[Si](OC(C)=O)(OC(C)=O)OC(C)=O`, the outcome in test [1], in [2], in test [3], in test [4], in [5] and in test [6] was inactive. Moreover, the outcome in [7], in test [8], in test [9], in test [10], in [11] and in test [12] was inactive. In test [13], the result was inactive.

As to `CCO[Si](OCC)(OCC)c1ccccc1`, the result in test [17], in [18], in [19], in test [15] and in test [16] was inactive.

Take `N#CCN(CC#N)CCN(CC#N)CC#N`: the compound was called inactive in test [17], in [18] and in [20].

For the compound `COc1cc(CNC(=O)CCCC/C=C/C(C)C)ccc1O`, the outcome in test [1], in test [2], in test [3], in [5], in test [6] and in [7] was inactive. The outcome in [8], in test [9], in test [10], in test [11], in test [12] and in test [13] was inactive. Further, the AC50 in test [4] was 8.93 µM (active) and 9.17 µM (active).

As to `COc1ccccc1Oc1c(NS(=O)(=O)c2ccc(C(C)(C)C)cc2)nc(-c2ncccn2)nc1OCCO`, the result in test [1], in [2], in test [5], in test [6], in [7] and in test [8] was inactive. In addition, the result in [9], in test [10], in test [11], in [12] and in test [13] was inactive. Further, the AC50 in test [3] is 7.97 µM (active) and 11.3 µM (active); in test [4], 28.2 µM (active) and 13.9 µM (active).

`Cc1ccnc(N)c1`: the result in test [18], in test [16] and in test [20] was inactive. In [15], the AC50 is 66.8 µM (active).

With `CC(C)C1OCCN1CCOC(=O)NCCCCCCNC(=O)OCCN1CCOC1C(C)C` (stereo not drawn), the outcome in test [1], in test [2], in [3], in test [4], in test [5] and in [6] was inactive. Moreover, the result in test [7], in [8], in [9], in test [10], in test [11] and in test [12] was inactive. For the same compound, in [13], the result was inactive.

As to `CC/C=C\CCCCCO`, the result in [18], in test [15], in test [16] and in test [20] was inactive.

For the compound `OC(C(F)(F)F)(C(F)(F)F)C(O)(C(F)(F)F)C(F)(F)F`, the AC50 is 13.8 µM (active) and 10.7 µM (active) in [1]; 38.6 µM (active) and 42.1 µM (active) in test [2]; 22.3 µM (active) and 27.4 µM (active) in test [3]; 22.1 µM (active) and 21.6 µM (active) in test [4]; 31.6 µM (active) and 31.3 µM (active) in [5]; 49.9 µM (active) and 50.5 µM (active) in test [6]. The AC50 is 21.5 µM (active) and 10.1 µM (active) in test [7]; 43.7 µM (active) and 50.9 µM (active) in test [8]; 30 µM (active) and 27.7 µM (active) in test [9]; 27.5 µM (active) and 26 µM (active) in [10]; 48 µM (active) and 48.9 µM (active) in test [11]; 13.9 µM (active) and 12.5 µM (active) in test [12]. In addition, in test [13], the AC50 is 17 µM (active) and 16 µM (active).

In the case of `CCCCCCOC(=O)CCCCCCCC(=O)OCCCCCC`, the outcome in test [17], in [18], in [14], in test [19], in test [16] and in test [20] was inactive.

The values are drawn from PubChem BioAssay (EPA / NIEHS).
